The supplement of paper PMC10646978
± gives the standard deviation.

Legend:
Details in all cases: modulator concentration 10 µM
[1] = tested on: RAW-Dual (murine macrophage reporter line); assay: NF-kB reporter (SEAP) activity fold change vs agonist alone; higher = enhanced NF-kB activity
Method in brief: (§1)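 RAW-Dual murine macrophage reporter cells were plated at 50 000 per well in 384-well plates, pin-transferred compound to 10 μM final, and pre-incubated for 1 hour at 37 °C before a PRR agonist was added and the cells incubated overnight. NF-κB activity was read from supernatant SEAP with QUANTI-Blue at 620 nm absorbance, and IRF activity from Lucia luciferase with QUANTI-Luc by luminescence. Each signal was expressed as fold change by dividing by the mean agonist-only control on the same plate. Two replicate plates were averaged, with errors obtained by propagation.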

[2] = tested on: RAW-Dual (murine macrophage reporter line); assay: IRF reporter (Lucia luciferase) activity fold change vs agonist alone; higher = enhanced IRF activity
Method in brief: as §1

[3] = tested on: RAW-Dual (murine macrophage reporter line); assay: viability score (confluency relative to resting cells, overnight) (fraction); higher = more viable, active = viable (0.7 or more)
Method in brief: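 RAW-Dual macrophages in 384-well plates were treated overnight with compound at 10 μM final. IncuCyte imaging recorded confluency, and IncuCyte software built two confluency masks across every imaged well. The viability score expresses confluency relative to resting cells and was judged against a cutoff, which a compound met only if both masks exceeded 70% of resting cells.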

[4] = agonist: CpG ODN 1826 0.5 ug/mL

Row | SMILES | NF-kB reporter [1, 4] | NF-kB reporter ([1]; agonist: LPS 0.1 ug/mL) | NF-kB reporter ([1]; agonist: MPLA […]) | IRF reporter ([2]; agonist: 3'3'-cGAMP 10 ug/mL) | IRF reporter ([2]; agonist: LPS 0.1 ug/mL) | IRF reporter ([2]; agonist: MPLA […]) | viability score [3]
1 | COc1ccc(N(CC(=O)NCCSCc2cccc(Cl)c2)S(C)(=O)=O)cc1Cl | 0.917 ± 0.073 | 0.98 ± 0.065 | 0.831 ± 0.05 | 1.11 ± 0.031 | 1.08 ± 0.12 | 0.974 ± 0.098 | 1 (active)
2 | CC(C)n1cnc(S(=O)(=O)N2CCC(S(=O)(=O)Cc3ccccc3)CC2)c1 | 0.891 ± 0.05 | 0.891 ± 0.072 | 1.02 ± 0.055 | 1.06 ± 0.062 | 1.3 ± 0.3 | 1.37 ± 0.34 | 1 (active)
3 | O=C(O)CCCN1CCC(O[C@@H](c2ccc(Cl)cc2)c2ccccn2)CC1.O=S(=O)(O)c1ccccc1 | 1.37 ± 0.19 | 1.24 ± 0.3 | 0.988 ± 0.059 | 0.995 ± 0.046 | 1.18 ± 0.26 | 1.09 ± 0.1 | 0.985 (active)
4 | COCCN1CCC(NC(=O)c2cnc3ccccc3n2)CC1 | 0.441 ± 0.024 | 1.02 ± 0.085 | 1.35 ± 0.072 | 0.951 ± 0.05 | 1.14 ± 0.25 | 1.2 ± 0.48 | 0.935 (active)
5 | CCOc1nc2cccc(C(=O)O)c2n1Cc1ccc(-c2ccccc2-c2nnn[nH]2)cc1 [Prestw-1258] | 1.29 ± 0.26 | 1.16 ± 0.11 | 0.925 ± 0.074 | 0.918 ± 0.029 | 0.914 ± 0.093 | 1.14 ± 0.14 | 0.995 (active)
6 | OCCN1CCN(CCCN2c3ccccc3C=Cc3ccccc32)CC1 [Prestw-1456] | 0.862 ± 0.066 | 1 ± 0.082 | 1.37 ± 0.053 | 0.807 ± 0.029 | 1.06 ± 0.049 | 1.49 ± 0.18 | 0.904 (active)
7 | CN1CCN(C(c2ccccc2)c2ccccc2)CC1.Cl.Cl | 0.727 ± 0.12 | 0.833 ± 0.21 | 0.89 ± 0.05 | 0.701 ± 0.023 | 1.25 ± 0.29 | 1.03 ± 0.084 | 0.985 (active)
8 | CC(=O)c1cc2c(o1)C(=O)c1ccccc1C2=O | 1.19 ± 0.28 | 1.36 ± 0.068 | 1.31 ± 0.1 | 0.995 ± 0.035 | 1.12 ± 0.16 | 1.18 ± 0.27 | 0.995 (active)
9 | O=C(c1cc(C(F)(F)F)cc(C(F)(F)F)c1)N1CCOCC1CO (stereo not drawn) | 0.94 ± 0.053 | 1.03 ± 0.12 | 0.869 ± 0.099 | 0.969 ± 0.072 | 1.04 ± 0.092 | 0.989 ± 0.38 | 0.999 (active)
10 | Nc1ncnc2c1nc(S)n2C1OC(CO)C(O)C1O (stereo not drawn) | 0.775 ± 0.061 | 0.9 ± 0.082 | 0.951 ± 0.11 | 0.957 ± 0.051 | 1.15 ± 0.067 | 1.27 ± 0.14 | 1.02 (active)
11 | Cc1nc(C(=O)NCC(=O)O)c(O)c2ccc(Oc3ccccc3)cc12 | 0.856 ± 0.12 | 1.05 ± 0.39 | 0.94 ± 0.053 | 0.925 ± 0.04 | 1.09 ± 0.25 | 0.97 ± 0.28 | 0.996 (active)
12 | Nc1cccc(O)c1 | 0.98 ± 0.099 | 1.08 ± 0.069 | 1.03 ± 0.023 | 0.983 ± 0.09 | 0.946 ± 0.092 | 0.938 ± 0.11 | 0.997 (active)
13 | NC(=O)COc1ccc(Nc2nnc(-c3ccccc3)c3ccccc23)cc1 | 0.782 ± 0.083 | 0.806 ± 0.051 | 1.08 ± 0.093 | 0.747 ± 0.034 | 1.19 ± 0.069 | 1.23 ± 0.14 | 1.01 (active)
14 | O=C(Nc1nc2cccc(-c3ccc(CN4CCS(=O)(=O)CC4)cc3)n2n1)C1CC1 | 0.0988 ± 0.0077 | 0.639 ± 0.07 | 0.873 ± 0.05 | 0.79 ± 0.047 | 0.851 ± 0.2 | 0.845 ± 0.25 | 0.834 (active)
15 | O=[N+]([O-])c1ccc(Nc2ccccc2O)c2nonc12 | 1.74 ± 0.097 | 1.21 ± 0.088 | 1.7 ± 0.099 | 0.69 ± 0.023 | 1.55 ± 0.11 | 1.28 ± 0.17 | 0.9 (active)
16 | O=C(c1ccco1)c1nc2c(n1O)CCCCC2 | 1.12 ± 0.073 | 0.995 ± 0.089 | 1.03 ± 0.028 | 0.998 ± 0.07 | 0.971 ± 0.078 | 1.03 ± 0.1 | 1 (active)
17 | Br.NC(=O)C(c1ccccc1)(c1ccccc1)[C@@H]1CCN(CCc2ccc3c(c2)CCO3)C1 | 0.471 ± 0.18 | 1.25 ± 0.27 | 1.53 ± 0.37 | 0.485 ± 0.015 | 1.15 ± 0.41 | 1.41 ± 0.22 | 0.975 (active)
18 | Br.O=S(=O)(c1ccc(-c2csc(Nc3ccc(Cl)cc3)n2)cc1)N1CCCC1 | 0.941 ± 0.15 | 1.04 ± 0.13 | 0.869 ± 0.069 | 0.885 ± 0.026 | 1.19 ± 0.17 | 1.48 ± 0.28 | 0.991 (active)
19 | O=C(CCCc1ccccc1)NCC1(O)CCCC1 | 0.858 ± 0.079 | 0.968 ± 0.078 | 0.867 ± 0.049 | 0.968 ± 0.05 | 0.977 ± 0.061 | 0.917 ± 0.23 | 1.01 (active)
20 | COC(=O)c1cc(OC)c(=O)c2c(OC)c(OC)ccc2c1 | 1.08 ± 0.33 | 0.981 ± 0.059 | 0.931 ± 0.1 | 0.743 ± 0.03 | 1.02 ± 0.22 | 0.884 ± 0.088 | 0.984 (active)
21 | C1CCC(N2NC2C2NN2C2CCCCC2)CC1 (stereo not drawn) | 1.01 ± 0.22 | 1.03 ± 0.11 | 0.964 ± 0.091 | 0.938 ± 0.024 | 1.23 ± 0.19 | 1.05 ± 0.11 | 1.01 (active)
22 | C=C(C)COc1ccc(-c2ncncc2-c2ccccc2)c(O)c1 | 1.08 ± 0.18 | 0.985 ± 0.088 | 0.963 ± 0.082 | 0.996 ± 0.029 | 1.14 ± 0.17 | 1.27 ± 0.13 | 1 (active)
23 | Oc1ccc(N=Cc2ccccc2F)cc1 | 0.861 ± 0.099 | 0.887 ± 0.079 | 1.1 ± 0.064 | 0.304 ± 0.012 | 0.686 ± 0.028 | 1.36 ± 0.14 | 0.879 (active)
24 | COc1ccc(C=NNC(=O)C2COc3cc4ccccc4cc3O2)c(O)c1 (stereo not drawn) | 0.993 ± 0.094 | 0.966 ± 0.054 | 0.98 ± 0.079 | 0.956 ± 0.031 | 1.31 ± 0.18 | 1.1 ± 0.15 | 1.01 (active)
